The source of these data is PubChem BioAssay AID1006 (Sanford-Burnham Center for Chemical Genomics, 2008).

Out of some 200,000 compounds screened, about 3,000 (1.5%) were called active. Shown is part of a subset that was picked to be rich in actives. Unmarked numbers belong to inactive results.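 Rule for the calls: active = inhibition above about 50% when tested at 10 µM (limit read from the data); inactive = the rest.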

Luciferin 4-monooxygenase (Photinus pyralis), sequence (P08659 whole entry, looked up): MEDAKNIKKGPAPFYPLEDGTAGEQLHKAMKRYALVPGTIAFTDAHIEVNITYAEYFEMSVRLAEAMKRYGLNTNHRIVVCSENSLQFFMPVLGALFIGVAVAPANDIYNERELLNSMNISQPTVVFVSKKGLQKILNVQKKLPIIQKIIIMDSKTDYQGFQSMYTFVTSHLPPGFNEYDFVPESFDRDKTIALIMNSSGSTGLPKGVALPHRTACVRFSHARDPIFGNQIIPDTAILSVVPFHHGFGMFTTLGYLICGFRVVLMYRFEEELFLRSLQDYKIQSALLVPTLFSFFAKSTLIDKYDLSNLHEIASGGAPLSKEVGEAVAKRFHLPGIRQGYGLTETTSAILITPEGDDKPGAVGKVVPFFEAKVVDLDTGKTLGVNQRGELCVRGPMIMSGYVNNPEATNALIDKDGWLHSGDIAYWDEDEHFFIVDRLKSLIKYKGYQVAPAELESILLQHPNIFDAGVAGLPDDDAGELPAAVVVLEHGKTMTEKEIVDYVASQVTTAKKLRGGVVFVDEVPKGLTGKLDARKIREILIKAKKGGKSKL

This test concerns the target Luciferin 4-monooxygenase (Photinus pyralis) (UniProt P08659). Nature of the test: inhibition of purified FLuc reporter enzyme – biochemical, luminescence, ATPLite, artefact control for luciferase-based inhibitor screens, primary screen (AID 1006). The note with it: ATPLite firefly luciferase biochemical luminescence, 10 min; at 10 µM; hits give high values. In general terms: Cellular ATP, detected with luciferase, serves as a proxy for viable cell number.
Take `Cc1ccc(N(C(=O)Cc2cccs2)C(C(=O)NCC2CCCO2)c2ccncc2)cc1` (stereo not given): the inhibition is -3.7%. In the case of `Cc1ccc(N2CCN(C3=NC(=O)/C(=C\c4cccs4)S3)CC2)cc1`, the inhibition is -3.4%.

As for `O=C(c1cn2ccccc2n1)N1CCc2c([nH]c3ccccc23)C1c1ccccn1` (stereo not given), the inhibition was 1%. Consider `O=C1/C(=C/c2cccs2)CCc2ccccc21`, for which the inhibition was 76% (active). Take `CCc1nnc(NC(=O)c2cccs2)s1`: the inhibition was 6.9%.

With `CCOC(=O)c1c(C)[nH]c(C2=NNC(=NC(C)COC)SC2)c1C` (stereo not given), the inhibition is 56.5% (active). Take `Cc1[nH]n(-c2ccccc2)c(=O)c1/C=N/NC(=O)c1ccoc1C`: the inhibition is 20.6%.

For the compound `O=C(CN1CCN(S(=O)(=O)/C=C/c2ccccc2)CC1)Nc1ccc(N2CCOCC2)cc1`, the inhibition is -7.8%. With `CCC(=O)Nc1cccc(NC(=O)c2cccnc2)c1`, the inhibition is -0.5%. For `CN(C(=O)c1ccno1)c1nnc(-c2cccnc2)s1`, the inhibition is 0.1%. For `O=c1[nH]c(CCl)nc2cc(-c3ccc(Cl)cc3)sc12`, the inhibition is 93.3% (active). For the compound `CCOc1cc(NC(=O)c2ccccn2)c(OCC)cc1NC(=O)c1ccc(OC)cc1`, the inhibition was -2.9%. Consider `Nc1ccc(-c2nnc(-c3ccc(-c4ccccc4)cc3)o2)cc1`, for which the inhibition was 3.7%. For the compound `Cc1ccc(-c2nc3ccccc3[nH]2)cc1NC(=O)c1sc2ccccc2c1Cl`, the inhibition is -3%. In the case of `NS(=O)(=O)c1ccc(N2C(=O)C3C4CC(C(Br)C4Br)C3C2=O)cc1` (stereo not given), the inhibition was -4.1%.

`O=C(NCCc1ccccc1)c1ccc(OCCOc2ccccc2)cc1`: the inhibition is -1.1%.

For the compound `C/C(=C\C(=O)c1ccccc1)Nc1cccc(O)c1`, the inhibition was 44.4%.

As to `C=CCN(CC=C)C(=O)CN1C(=O)c2ccccc2C1=O`, the inhibition is -5%. Consider `COc1ccc(C2Nc3ccccc3C(=O)N2c2ccc(Cl)cc2)cc1Cn1cc([N+](=O)[O-])cn1` (stereo not given), for which the inhibition was -5.8%. Consider `O=C(Nc1cccc(Cl)c1N1CCOCC1)c1ccc2c(c1)OCCO2`, for which the inhibition was -0.6%.

What is called inhibition is the drop in the measured response relative to a control, in per cent.
